# Data: paper PMC13494018
# Values without a mark were called inactive. No rule for the calls is given here.
# Biological target: VTCN1, Q7Z7D3
# Sequence (Q7Z7D3 whole entry): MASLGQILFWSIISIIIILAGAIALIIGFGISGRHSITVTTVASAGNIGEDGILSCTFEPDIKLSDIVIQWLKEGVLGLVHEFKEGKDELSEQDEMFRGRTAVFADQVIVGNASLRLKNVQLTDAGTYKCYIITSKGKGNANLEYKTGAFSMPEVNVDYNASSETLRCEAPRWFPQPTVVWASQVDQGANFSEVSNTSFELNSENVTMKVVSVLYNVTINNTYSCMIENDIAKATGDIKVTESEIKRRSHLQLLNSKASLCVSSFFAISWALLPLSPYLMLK
row,Binder,binding in a display sort
1,design_596_3e5f537c-0703-45f0-993f-ff416531349a_1563_dldesign_0_cycle1_af2pred (protein) AEKHLKEAKKLAEEAKKLAEEAEKDPSTAPEKAKKAEEAARKAREEAKKAAEADPSVAPEAAKAAQEAYEARAVAEAVANRYLK,not found
2,design_596_3e5f537c-0703-45f0-993f-ff416531349a_1315_dldesign_0_cycle1_af2pred (protein) SITYKNKALAYLEAAKHALEVAKKNVGDLEKVKKAYEQAKKFVEKALEYASKVTPEFLAEAKAESEKILAEMEKVLKEAE,not found
3,design_596_3e5f537c-0703-45f0-993f-ff416531349a_1052_dldesign_0_cycle1_af2pred (protein) GEEKLKEAKKEAEKKLEELKKKGKEVGPEAVKIVEKAKERIEKKYKEAEKMKNKEAGALSFEEFAKDAIEAAKKQIEKLAKEKA,not found
4,design_596_3e5f537c-0703-45f0-993f-ff416531349a_1329_dldesign_0_cycle1_af2pred (protein) MEASEELRKAIKYARELGEKGTEEHKKLAAEAVFYASSDPEKAIALLKEVAKDPKVKELAEKAIEHIKKLAEL,not found
5,design_596_3e5f537c-0703-45f0-993f-ff416531349a_1299_dldesign_0_cycle1_af2pred (protein) MSKKLTEALSAFNKAAAAAAKLIDEEAKKDPKKAAEVKKLLAKAVYEIDNPEKAAAYLEAAAKAATDAATKAELNAAAAEAKKLGEL,not found
6,design_596_3e5f537c-0703-45f0-993f-ff416531349a_1683_dldesign_0_cycle1_af2pred (protein) EEEKRREAAERLRELAKKALEDVENAPEYLEEAAREAEKVGDYTTAVLLEQLAEDVRKASPEEAVKFVRAGAERALRSAERLL,not found
7,design_596_3e5f537c-0703-45f0-993f-ff416531349a_512_dldesign_0_cycle1_af2pred (protein) DADTIRAASKALKAAGKDPKTAPLAKEAKEALFKGLEYENKDPKKAAEYYKKAAELLRKLAEKAEAKEELLKVAEELEKKAEELKKK,not found
8,design_596_3e5f537c-0703-45f0-993f-ff416531349a_1686_dldesign_0_cycle1_af2pred (protein) MDEEIKKKAIEIAQKALEAAAEYEAKAIRTGDEESKKKAEELRELAKKIREALKEGNIEEAKKYAEKAKKLIEEA,not found
9,design_596_3e5f537c-0703-45f0-993f-ff416531349a_1970_dldesign_0_cycle1_af2pred (protein) DEEEKEKKLEEARKAKDEAEEALDKAMEKASPEEALELLEEYRKVSKEAQKLVKEEGVEGAAEAAKLLKEQKKYFEEKYKEL,not found
10,design_596_3e5f537c-0703-45f0-993f-ff416531349a_566_dldesign_0_cycle1_af2pred (protein) DKLVEEAKKAAEEAEKLLDKAIKVSPKAAAEAATAYALYENALSAAESGSATEEEVKAQLEKGKEKLKKAKEIMKKEEEKK,not found
11,design_596_3e5f537c-0703-45f0-993f-ff416531349a_988_dldesign_0_cycle1_af2pred (protein) VEKVAKEAKKAAKEARKEAKKTKDGKAAQELLEAASEAEGYAILAEKDPKYAPKAKEAAKKAKELVEKVKKE,not found
12,design_596_3e5f537c-0703-45f0-993f-ff416531349a_533_dldesign_0_cycle1_af2pred (protein) SAITEQNKKEALAERAKHVGEAAVKQAKAHAGDVAYIEKLQKQALEAGKKANEEGKKAAEAAAKEIAKIAAQAKAAK,not found
13,design_596_3e5f537c-0703-45f0-993f-ff416531349a_1819_dldesign_0_cycle1_af2pred (protein) HAATVKAVAAEAKELAEEKIKAMKENAKDEEGIKLAVNSMKRFADNDAKLGPEAGAAAKAEYEKVEKAAKEIIKEAKA,not found
14,design_596_3e5f537c-0703-45f0-993f-ff416531349a_508_dldesign_0_cycle1_af2pred (protein) KEKIQKEGLKEIEKIAEEGIKEAKKYAEEGKYEEAKKIAKEALEKMREKAKELGEKVGEEAQKQGAKIIQKAREELSEYVQKAKLKK,not found
15,design_596_3e5f537c-0703-45f0-993f-ff416531349a_642_dldesign_0_cycle1_af2pred (protein) SLEENYELAKRVAEAAKEAGKEAKKAGPELAPIGEKAEKEAKELLKEAELAYKDPSYIPEAGKEAQKALEAKAEADWAIAQYK,not found
16,design_596_3e5f537c-0703-45f0-993f-ff416531349a_666_dldesign_0_cycle1_af2pred (protein) SEEGKKKVEEAKKRAEKAKKKAKEAIKKSKEEGKAAVYSLLGIAESFKLLAKAMAKTDPEAGKKIKEVAEEAEKKAKELLEEVEK,not found
17,design_596_3e5f537c-0703-45f0-993f-ff416531349a_1302_dldesign_0_cycle1_af2pred (protein) KEKLIEEAKKEAKEVVEKAKAILKSKAKEGKLEEGIKEAANLLQEFQQKLTEISFENPEVKEDMEKIFKEARDELKAEIEAAKAA,not found
18,design_596_3e5f537c-0703-45f0-993f-ff416531349a_1289_dldesign_0_cycle1_af2pred (protein) MNDALAAESYGEGLVEDAEKEAKEAIEKGASPEELKKVAKKARERAERVRRYAERRAKEAENSEEVLAAGEKAVKKLEEIAKELEKAA,not found
19,design_596_3e5f537c-0703-45f0-993f-ff416531349a_778_dldesign_0_cycle1_af2pred (protein) AAAEEEKEQKEKLEEVKELAKKMVEEVKEYAKKTTVEEAKKYLDEKKKELFKYAREKVGYEGVEEAVEAYGEARTAILKLEKN,not found
